Laboratory results as given in PubChem BioAssay (NCATS).
Inconclusive results are not listed. Calls of active or inactive are those of the source. Calls come from the whole dose curve; as a rule, active = well fitted inhibition curve with a large enough effect; inconclusive = small, poorly fitted or top-dose-only effect; inactive = flat fitted curve, though single readings scatter. Peptide text beside a SMILES is read from it.

System: JCK
Experiment: qHTS profiling for inhibitors of Plasmodium falciparum proliferation (AID 504749); note: nearly all actives have a fitted effect of over 60% in size;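 for activity, negative = inhibition: 0% = DMSO vehicle and full inhibition = artemisinin control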
Conditions: P. falciparum in erythrocytes, SYBR Green DNA, 72 h; series mostly up to 12.8 µM; activity, negative = inhibition: at the top concentration
Outline: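 P. falciparum-infected erythrocytes (0.3% parasitemia, 2.5% hematocrit) incubated with compound 72 h at 37 C, 5% CO2. Parasite DNA detected by SYBR Green after lysis, overnight at room temperature; normalised to 0.29 uM artemisinin and DMSO.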
Potency is the fitted concentration of half-maximal effect.

Row | SMILES | activity, negative = inhibition | Potency
1 | CN(C)CCCOC1C(C(O)CO)OC2OC(C)(C)O[C@@H]21 (some centres not stated) | 1.57% [at 28.7 µM] (inactive) | 
2 | CCC(C)C(=O)OC1CCC=C2C=CC(C)C(CCC3CC(O)CC(=O)O3)[C@@H]21 (some centres not stated) | -28.9% [at 28.7 µM] (inactive) | 
3 | CC(=O)OC1CCC2C3CCc4cc(O)ccc4C3CCC12C (configuration not stated) | 5.73% [at 28.7 µM] (inactive) | 
4 | CC[C@@]12CCCN3CCc4c(n(c5ccccc45)[C@](O)(C(=O)OC)C1)C32 (some centres not stated) | 8.19% [at 28.7 µM] (inactive) | 
5 | NC(C(=O)O)[C@@H]1CC(Cl)=NO1 (some centres not stated) |  | 5.62 µM (active)
6 | CN1CC(=O)N=C1N | 2.51% [at 28.7 µM] (inactive) | 
7 | OCC1OC([S-])[C@H](O)C(O)C1O.[Au+] (some centres not stated) | -2.62% [at 28.7 µM] (inactive) | 
8 | CC(C)C1CCC(C(=O)NC(Cc2ccccc2)C(=O)O)CC1 (configuration not stated) | 5.66% [at 28.7 µM] (inactive) | 
9 | CCC(CCC(C)C1CCC2C3CC=C4CC(O)CC[C@@]4(C)C3CC[C@@]12C)C(C)C (some centres not stated) | 1.98% [at 28.7 µM] (inactive) | 
10 | C[C@]12CCC(=O)C=C1CCC1C2C(=O)C[C@]2(C)C1CC[C@]2(O)C(=O)CO (some centres not stated) | -24.6% [at 28.7 µM] (inactive) | 
11 | OCC1O[C@H](OC2C(CO)O[C@@](O)(CO)C2O)C(O)C(O)C1O (some centres not stated) | 3.88% [at 28.7 µM] (inactive) | 
12 | CC1(C)OC2CO[C@]3(COS(N)(=O)=O)OC(C)(C)OC3C2O1 (some centres not stated) | -13.6% [at 28.7 µM] (inactive) | 
13 | CC1(C)OC2CC(=O)OC[C@@]23C1CC(=O)[C@]1(C)C3CC[C@@]2(C)C(c3ccoc3)OC(=O)C3O[C@@]321 (some centres not stated) | -4.13% [at 28.7 µM] (inactive) | 
14 | CCOC(=O)C1=CC(OC(CC)CC)C(NC(C)=O)C(N)C1 (configuration not stated) | -12.6% [at 28.7 µM] (inactive) | 
15 | COC(=O)C(Cc1ccccc1)NC(=O)C(N)CC(=O)O (stereo not drawn) (H-Asp-Phe-OMe; configuration not given here) | 3.95% [at 28.7 µM] (inactive) | 
16 | C[C@]12C=CC(=O)C=C1CCC1C2C(O)C[C@]2(C)C1CC[C@]2(O)C(=O)CO (some centres not stated) | -21.8% [at 28.7 µM] (inactive) | 
17 | CC1(C)S[C@H]2C(NC(=O)[C@@H](N)c3ccc(O)cc3)C(=O)N2[C@@H]1C(=O)O (some centres not stated) | -0.405% [at 28.7 µM] (inactive) | 
